This passage reports relative viability results from the supplement of paper PMC6279402.

Where a name gives a salt, the structure may show the parent alone. ± gives the standard deviation of the averaged measurements.

The experiment deals with A549. Kind of experiment: relative viability (normalised to negative control = 1, bortezomib = 0) (fraction); higher = less cytotoxic. The note with it: inflammatory serum-free RHB-A with cytokines + LPS, 5 d + 24 h CellTiter-Blue. A general note: The colour change of resazurin is a common sign of viable cells or microbes.
The mark [1] stands for this setting: compound 30 nM, GSK126 pretreatment: 5 uM GSK126.
[2] abbreviates: compound 30 nM, GSK126 pretreatment: none (vehicle).
Where [3] appears, read: compound 300 nM, GSK126 pretreatment: 5 uM GSK126.
The mark [4] stands for this setting: compound 300 nM, GSK126 pretreatment: none (vehicle).

For `O=C1NC(=O)/C(=C\c2ccc3nccnc3c2)S1`, the relative viability under setting [1] is 0.877 ± 0.1, the relative viability under setting [2] came out at 0.854 ± 0.032, the relative viability under setting [3] was 0.915 ± 0.14 and the relative viability under setting [4] was 0.946 ± 0.17.
With `CN(C)/N=N/c1[nH]cnc1C(N)=O` [Dacarbazine], the relative viability stood at 0.931 ± 0.18 under setting [1], 0.992 ± 0.11 under setting [2], 1.05 ± 0.11 under setting [3] and 1.07 ± 0.031 under setting [4].
On the same counts, the results for `Cc1nc(NC(=O)N2CCC[C@H]2C(N)=O)sc1-c1csc(C(C)(C)C)n1` are 0.809 ± 0.045, 0.869 ± 0.085, 0.704 ± 0.044 and 0.784 ± 0.059.
As for `CC[C@H](Nc1ncnc2nc[nH]c12)c1nc2cccc(F)c2c(=O)n1-c1ccccc1`, the relative viability was found to be 0.899 ± 0.11 under setting [1], 0.876 ± 0.1 under setting [2], 0.878 ± 0.08 under setting [3] and 0.852 ± 0.035 under setting [4].
The like results for `C[S+]([O-])c1ccc(-c2nc(-c3ccc(F)cc3)c(-c3ccncc3)[nH]2)cc1` (centres undefined) were, in that order, 1.03 ± 0.22, 0.902 ± 0.11, 1.3 ± 0.14 and 1.14 ± 0.13.
On the same counts, the results for `CS(=O)(=O)c1ccc(C(=O)Nc2ccc(Cl)c(-c3ccccn3)c2)c(Cl)c1` [Vismodegib] are 0.993 ± 0.058, 0.952 ± 0.12, 1.05 ± 0.14 and 1.03 ± 0.074.
The like results for `COc1ccc(-c2ccc3c(N4CCOCC4)nc(N4C[C@@H](C)O[C@@H](C)C4)nc3n2)cc1CO` were, in that order, 0.708 ± 0.013, 0.745 ± 0.027, 0.428 ± 0.052 and 0.515 ± 0.086.
Consider `CO[C@H](C(=O)[C@@H](O)[C@@H](C)O)[C@@H]1Cc2cc3cc(O[C@H]4C[C@@H](O[C@H]5C[C@@H](O)[C@H](O)[C@@H](C)O5)[C@H](O)[C@@H](C)O4)c(C)c(O)c3c(O)c2C(=O)[C@H]1O[C@H]1C[C@@H](O[C@H]2C[C@@H](O[C@H]3C[C@](C)(O)[C@H](O)[C@@H](C)O3)[C@@H](O)[C@@H](C)O2)[C@H](O)[C@@H](C)O1` [Plicamycin], for which the relative viability reads like this: under setting [1], 0.1 ± 0.012; under setting [2], 0.183 ± 0.058; under setting [3], 0.00825 ± 0.00088; under setting [4], 0.0263 ± 0.0054.
The like results for `COc1cc([C@@H]2c3cc4c(cc3[C@@H](O[C@@H]3O[C@@H]5CO[C@@H](C)O[C@H]5[C@H](O)[C@H]3O)[C@H]3COC(=O)[C@H]23)OCO4)cc(OC)c1O` [Etoposide] were, in that order, 0.938 ± 0.081, 0.935 ± 0.037, 0.985 ± 0.046 and 0.845 ± 0.047.
On the same counts, the results for `CO[C@H]1C[C@@H]2CC[C@@H](C)[C@@](O)(O2)C(=O)C(=O)N2CCCC[C@H]2C(=O)O[C@H]([C@H](C)C[C@@H]2CC[C@@H](OP(C)(C)=O)[C@H](OC)C2)CC(=O)[C@H](C)/C=C(\C)[C@@H](O)[C@@H](OC)C(=O)[C@H](C)C[C@H](C)/C=C/C=C/C=C/1C` [Deforolimus(MK-8669)] are 0.574 ± 0.039, 0.591 ± 0.02, 0.548 ± 0.03 and 0.523 ± 0.041.
On the same counts, the results for `COc1cc2nccc(Oc3ccc(NC(=O)Nc4ccc(F)cc4F)c(F)c3)c2cc1OC` are 0.86 ± 0.097, 0.832 ± 0.051, 0.916 ± 0.12 and 1.01 ± 0.075.
On to `C=CC(=O)N1CCC[C@@H](n2nc(-c3ccc(Oc4ccccc4)cc3)c3c(N)ncnc32)C1`, for which the relative viability was 0.769 ± 0.14 under setting [1], 0.718 ± 0.11 under setting [2], 0.429 ± 0.02 under setting [3] and 0.41 ± 0.048 under setting [4].
Regarding `CC(=O)Nc1cccc(-n2c(=O)n(C3CC3)c(=O)c3c(Nc4ccc(I)cc4F)n(C)c(=O)c(C)c32)c1`, the relative viability by setting is: under setting [1], 0.144 ± 0.01; under setting [2], 0.171 ± 0.011; under setting [3], 0.0602 ± 0.013; under setting [4], 0.0354 ± 0.0045.
`CCOc1ccn(-c2ccc(F)cc2)c(=O)c1C(=O)Nc1ccc(Oc2ccnc(N)c2Cl)c(F)c1`: the relative viability is 0.905 ± 0.21 under setting [1], 0.914 ± 0.17 under setting [2], 0.977 ± 0.21 under setting [3] and 1.08 ± 0.16 under setting [4].
For the molecule `C#Cc1cccc(Nc2ncnc3cc(OCCOC)c(OCCO)cc23)c1` [OSI-420 (Desmethyl Erlotinib)], the relative viability was found to be 0.944 ± 0.086 under setting [1], 0.91 ± 0.05 under setting [2], 0.477 ± 0.047 under setting [3] and 0.505 ± 0.019 under setting [4].
Turning to `COc1cccc2c1C(=O)c1c(O)c3c(c(O)c1C2=O)C[C@@](O)(C(=O)CO)C[C@@H]3O[C@H]1C[C@H](N)[C@H](O)[C@H](C)O1` [Doxorubicin hydrochloride; 4'-Epiadriamycin; Doxorubicin HCl], the relative viability is 0.967 ± 0.022 under setting [1], 0.9737 ± 0.0065 under setting [2], 0.454 ± 0.027 under setting [3] and 0.463 ± 0.075 under setting [4].
For the molecule `CCOc1cc2ncc(C#N)c(Nc3ccc(OCc4ccccn4)c(Cl)c3)c2cc1NC(=O)/C=C/CN(C)C` [Neratinib], the relative viability runs as follows: under setting [1], 0.713 ± 0.16; under setting [2], 0.675 ± 0.14; under setting [3], 0.196 ± 0.014; under setting [4], 0.183 ± 0.014.
In the case of `CC[C@]1(O)C[C@H]2CN(CCc3c([nH]c4ccccc34)[C@@](C(=O)OC)(c3cc4c(cc3OC)N(C=O)[C@H]3[C@@](O)(C(=O)OC)[C@H](OC(C)=O)[C@]5(CC)C=CCN6CC[C@]43[C@@H]65)C2)C1` [Vincristine sulfate], the relative viability by setting is: under setting [1], 0.453 ± 0.072; under setting [2], 0.289 ± 0.031; under setting [3], 0.388 ± 0.035; under setting [4], 0.303 ± 0.014.
Regarding `OCCn1cc(-c2ccc3c(c2)CC/C3=N\O)c(-c2ccncc2)n1`, the relative viability was 0.948 ± 0.11 under setting [1], 0.989 ± 0.093 under setting [2], 1.03 ± 0.21 under setting [3] and 1.14 ± 0.16 under setting [4].
As for `CC1=C(/C=C/C(C)=C/C=C/C(C)=C/C(=O)O)C(C)(C)CCC1` [Retinoic acid; Tretinoin; 13-cis-retinoic acid], the relative viability is, setting by setting: under setting [1], 1.04 ± 0.088; under setting [2], 0.922 ± 0.043; under setting [3], 1.34 ± 0.05; under setting [4], 1.14 ± 0.064.
The like results for `Cc1c(NC(=O)OC[C@@H]2COCCN2)cn2ncnc(Nc3ccc4c(cnn4Cc4cccc(F)c4)c3)c12` were, in that order, 0.806 ± 0.16, 0.802 ± 0.081, 0.56 ± 0.088 and 0.621 ± 0.052.
